Assay outcomes: PubChem, Corson Lab, School of Medicine, Indiana University
FECH block: human FECH heme synthesis enzyme inhibition; P22830; purified FECH, Ni-mesoporphyrin absorbance 550 nm; calls only at 10 µM (by protocol); hit rate 3.3% among 20,000; AID 1671448;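 active = enzyme reaction rate more than 3 SD below the solvent-only control wells on the same plate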;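 also: lower slope than DMSO wells means FECH inhibition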
Target sequence (P22830 whole entry, looked up): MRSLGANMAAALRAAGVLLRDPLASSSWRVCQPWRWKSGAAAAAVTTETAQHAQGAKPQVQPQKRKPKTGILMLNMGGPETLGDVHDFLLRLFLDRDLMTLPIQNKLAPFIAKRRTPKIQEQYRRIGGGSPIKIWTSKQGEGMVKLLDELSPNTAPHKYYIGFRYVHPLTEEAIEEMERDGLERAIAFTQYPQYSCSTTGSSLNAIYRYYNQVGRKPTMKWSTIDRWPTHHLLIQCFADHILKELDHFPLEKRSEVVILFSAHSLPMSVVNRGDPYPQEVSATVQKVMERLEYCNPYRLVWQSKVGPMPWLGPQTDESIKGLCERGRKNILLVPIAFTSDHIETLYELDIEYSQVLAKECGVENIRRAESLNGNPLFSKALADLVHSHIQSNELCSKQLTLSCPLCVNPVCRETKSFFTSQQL
Starred values were filed as active, the others as inactive; i = inactive; + = active, no number. This is one part of a sample in which hits are shown more often than they occur.

SMILES | FECH block
c1ccc2c(CN3CCCCC3CCn3ccnc3)ccnc2c1 (centres undefined) | +
Cc1cc(NC(=O)c2ccc(OC(C)C)cc2)n(-c2ncnc3c2cnn3-c2cccc(Cl)c2)n1 | i
CCc1cc(Sc2ccccc2NC(=O)c2cccc(C)c2)n2ncnc2n1 | i
Cc1ccc2[nH]cc(CCNC(=O)CC3CCN(S(=O)(=O)c4ccccc4)CC3)c2c1 | i
Cc1ccc(-n2ncc3c(-n4nc(C)cc4NC(=O)C(C)C)ncnc32)c(C)c1 | i
CCc1c(C)nc2ncnn2c1Sc1ccccc1NC(=O)c1cc(Br)ccc1OC | i
CCCNCc1cc(=O)n2[nH]c(NCc3ccccc3)nc2n1 | i
CC(=O)c1ccc(S(=O)(=O)NCc2nc3cccnc3n2C(C)C)cc1 | i
CCOc1ncccc1C(=O)N1CCn2cncc2C1 | i
COc1ccc(NCc2cc(=O)n3[nH]c(NCc4ccccc4Cl)nc3n2)cc1 | i
COc1ccccc1CNc1nc(Nc2cccc(C)c2)c2cnn(-c3ccccc3)c2n1 | i
O=C(CN1CCN(Cc2ccccc2Cl)S1(=O)=O)Nc1ccc(F)cc1 | i
Cc1nc(N2CCOCC2)c2c(C(=O)Nc3ccc(S(N)(=O)=O)cc3)c(C)oc2n1 | i
CCOc1ccccc1NC(=O)CN1CCCN(Cc2ccc(OC)cc2)S1(=O)=O | i
Cc1ccc(NS(=O)(=O)c2cc(N3C(=O)CCS3(=O)=O)ccc2C)cc1C | i
CCc1cccc(OC2CN(C(=O)CSc3nnc(C)s3)C2)c1 | i
Cc1ccccc1-c1noc(C2CCN(C(=O)CN3C(=O)COc4ccccc43)CC2)n1 | i
Cc1ccc(C2=CC(c3c(F)cccc3Cl)n3nc(NC(=O)c4ccc(Cl)cc4)nc3N2)cc1 (centres undefined) | i
Cc1nc2sccn2c1C(=O)NCCc1nnc2n1CCNCC2 | i
Cc1ccc(-c2noc(CSCC(=O)NCc3ccco3)n2)cc1 | i
Cn1ccnc1CN1C[C@@H]2C[C@H](C1)[C@@H]1CCCC(=O)N1C2 | i
CC(C)(C)c1ccc(-c2nc3nc(CNc4cccc(C(F)(F)F)c4)cc(=O)n3[nH]2)cc1 | i
COc1cccc(Nc2cc(-c3cccc(C)c3)nc(C)n2)c1 | i
CCCC(=O)Nc1ccc(Sc2c(CC)c(C)nc3ncnn23)cc1 | i
CCOc1ccc(NC(=O)c2cc(-c3ccc(OC)c(S(N)(=O)=O)c3)n[nH]2)cc1 | i
SMILES | FECH block
CCC1=C(c2ccc(OC)cc2)S(=O)(=O)N(CC(=O)Nc2ccc(OC)c(Cl)c2)C1=O | i
CCn1c(C2CCCN(S(=O)(=O)N3CCCC3)C2)n[nH]c1=O (centres undefined) | i
O=c1cc(CNc2ccccc2Cl)nc2nc(NCc3ccccc3)[nH]n12 | +
Cc1cccc(NC(=O)CN2CCCN(Cc3ccc(Cl)cc3)S2(=O)=O)c1 | i
COc1ccc(CCn2nc(C(=O)O)c3c2CCN(C(=O)C2CCC2)C3)cc1 | i
O=C(O)c1cc(O)cc(-c2ccccc2CN2CCOCC2)c1 | +
O=C(c1csc(S(=O)(=O)NCc2cccnc2)c1)N1CCCC1 | i
Cc1nnsc1CN(C)Cc1cccc(C(=O)Nc2cccc(F)c2)c1 | i
COc1cccc(NCc2cc(=O)n3[nH]c(NCc4ccccc4Cl)nc3n2)c1 | +
O=c1cc(CN2CCCCC2)nc2nc(NCc3ccccc3)[nH]n12 | i
Cc1cc(C)cc(-n2c(CN3CCN(S(=O)(=O)c4cccc5nsnc45)CC3)nc3cccnc32)c1 | +
Cc1c(-c2nccn2Cc2cccnc2)oc2ccccc12 | +
COCC1CCCN(C(=O)c2ccc(-c3ccc(CCC(=O)O)cc3)nc2)C1 (centres undefined) | i
COCCNc1nc(Nc2ccccc2)c2cnn(-c3ccccc3)c2n1 | i
Cc1ccc(C2(O)CCN(c3ncccc3F)CC2)nc1 | i
CCCn1c(CNS(=O)(=O)c2ccc(CC(C)C)cc2)nc2cccnc21 | +
Cn1c(=O)c2c(-c3ccccc3)c(Nc3ccccc3)oc2n(C)c1=O | i
CCc1ccc2c(c1)-c1ccccc1S(=O)(=O)N2CC(=O)Nc1ccc(NC(C)=O)cc1 | i
CCC(=O)Nc1ccccc1-c1nnc(SCC(=O)Nc2ccccc2Cl)[nH]c1=O | i
O=C(NC1CCCCC1)c1nc[nH]c1C(=O)NC1CCc2ccccc21 (centres undefined) | +
CCn1c(=O)n(CCN2CCOCC2)c(=O)c2cnc(-c3ccc(OC)cc3)nc21 | i
COc1cccc(C(=O)N2CCN(Cc3ccnc(C(C)C)n3)CC2)c1 | i
CCc1ccc(NS(=O)(=O)c2ccc(N)c(S(N)(=O)=O)c2)cc1 | +
Cc1ccc(C2(O)CCN(Cc3cc(=O)[nH]c(C4CC4)n3)CC2)nc1 | i
CC(=O)c1c(C)nn(-c2ccc(C(=O)NCc3ccccc3)o2)c1C | i
CCc1c(C)nc2ncnn2c1Sc1ccc(NC(=O)c2ccc(Br)cc2)cc1 | +
CCCNC(=O)Cn1c(=O)n(Cc2ccc(C(=O)NCCC)cc2)c(=O)c2cc(OC)c(OC)cc21 | i
CCS(=O)(=O)N1CCN(c2cc(-c3cccc(OC)c3)ncn2)CC1 | i
